Experimental data: PubChem BioAssay (NCI)
Compounds without any hit were thinned out: in the full panel of roughly 83,000, 20% have a hit.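 Interpretation: 100, growth as untreated; towards 0, rising growth inhibition; 0, no net growth; 0 to -100, cell death. Compounds scoring below 10 were considered active.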 Unmarked numbers belong to inactive results. The source made the active and inactive calls. Where a SMILES comes first, the peptide text is derived from it. [ ]: non-standard residue; d: D form. ξ: configuration not given here. ξD = NC(CC(=O)O)C(=O)O

Experiments:
Experiment in all cases: NCI-60 one-dose screen, 48 h (100 = growth as untreated, 0 = no growth, -100 = all killed)
Details in all cases: 10 µM unless noted
NCI-H23 lung = tested on: NCI-H23 lung
NCI-H226 lung = tested on: NCI-H226 lung
NCI-H322M lung = tested on: NCI-H322M lung
HOP-62 NSCLC = tested on: HOP-62 NSCLC
HOP-92 NSCLC = tested on: HOP-92 NSCLC
A549/ATCC NSCLC = tested on: A549/ATCC NSCLC
786-0 renal = tested on: 786-0 renal
COLO 205 colon = tested on: COLO 205 colon
NCI-H522 lung = tested on: NCI-H522 lung
NCI-H460 lung = tested on: NCI-H460 lung

Compound | growth (NCI-H23 lung) | growth (NCI-H226 lung) | growth (NCI-H322M lung) | growth (HOP-62 NSCLC) | growth (HOP-92 NSCLC) | growth (A549/ATCC NSCLC) | growth (786-0 renal) | growth (COLO 205 colon) | growth (NCI-H522 lung) | growth (NCI-H460 lung)
COc1cc(/C=C2\SC(=S)N(/C=C/c3nc4ccccc4[nH]c3=O)C2=O)cc(OC)c1OC | 69.7% | 76.6% | 89.1% | 65.8% | 53.3% | 67.5% | 76.6% | 101% | – | –
NC1=C(Br)C(=O)c2ncccc2C1=O | -46% (active) | 90.4% | 34.9% | -73.1% (active) | 34.5% | -52.6% (active) | 11.4% | 37.9% | -59.1% (active) | –
Cc1cc(=O)oc2cc(O)cc(O)c12 | 107% | 97.7% | 103% | 87.2% | 100% | – | 98% | 110% | 88.7% | –
CC(C)(C)c1ccc(CCO)cc1 | 97.5% | 91.8% | 84.5% | 97.5% | 100% | 103% | 98.2% | 110% | 85.4% | –
O=C(O)c1cccc2cccc(-c3c4ccc(=O)c(O)c-4oc4c(O)c(O)ccc34)c12 | 89.3% | 95.5% | 97.2% | – | 93.8% | 96.4% | 98.8% | 111% | 90.9% | 100%
Oc1c(Cl)cc(Cl)cc1C=NCC1CCC(CN=Cc2cc(Cl)cc(Cl)c2O)CC1 (centres undefined) | 102% | 97% | 75.5% | 95.1% | 76.6% | 106% | 96.7% | 112% | – | –
O=C1C(=O)c2cc([N+](=O)[O-])ccc2-c2ccccc21 | -71.8% (active) | -98.7% (active) | 96.9% | -93.3% (active) | – | -52.2% (active) | -96.7% (active) | -56.9% (active) | – | –
NC(CS/C(Cl)=C/Cl)C(=O)O (centres undefined) | 97.6% | 86.9% | – | -3.21% (active) | 83.3% | -52.9% (active) | 105% | – | 93.4% | -45.9% (active)
O=C1C=CC(=O)N1c1cccc2c1CCCC2 | 106% | 96.4% | 91.9% | 105% | 84.2% | 104% | 105% | 49.1% | – | –
NCC(=O)NC(CC(=O)O)C(=O)O (centres undefined) (H-Gly-[ξD]-OH) | 108% | 100% | – | 101% | 100% | 103% | 100% | 119% | 87.1% | 110%
Nc1nc(-c2ccccc2)nc(N)c1N=O | 97.3% | 90.4% | 100% | – | 65.3% | 66% | 83.6% | – | -7.61% (active) | 23.8%
OC(c1cc(-c2ccc(Cl)cc2)nc2c(Cl)cccc12)C1CCCCN1 (centres undefined) | -9.58% (active) | -44.1% (active) | -54.8% (active) | -92.2% (active) | -29.4% (active) | -82.9% (active) | -75% (active) | -91.1% (active) | -89.1% (active) | –
O=C(Nc1cccc(C(F)(F)F)c1)Oc1ccc(Cl)c2cccnc12 | 8.91% (active) | 86.3% | 101% | 76.8% | – | -1.52% (active) | 88% | 89.6% | -77.1% (active) | –
Cc1ccc2cccc(OC(=O)Nc3cccc(C(F)(F)F)c3)c2n1 | 37.1% | 67.7% | 88.7% | – | – | 42.7% | 78.6% | 62.3% | – | 27.5%
Oc1ccc(Br)cc1Sc1cc(Br)ccc1O | 9.64% (active) | 98.2% | 92% | 84.7% | 22.1% | 50.6% | 100% | 113% | – | –
O=C1c2ccccc2C(=O)c2c(O)c(Cl)cc(O)c21 | 96.6% | 104% | 111% | 96.2% | 87.7% | 108% | 99.2% | 101% | 85.4% | –
CC1C(c2ccccc2)OCCN1C(=S)Nc1ccc(S(=O)(=O)N2CCCCC2)cc1 (centres undefined) | 98.6% | 91.6% | 108% | 109% | 78.2% | 102% | 109% | 108% | -34.1% (active) | –

Compound | growth (NCI-H23 lung) | growth (NCI-H226 lung) | growth (NCI-H322M lung) | growth (HOP-62 NSCLC) | growth (HOP-92 NSCLC) | growth (A549/ATCC NSCLC) | growth (786-0 renal) | growth (COLO 205 colon) | growth (NCI-H522 lung) | growth (NCI-H460 lung)
COc1cc(/C=C/c2ccnc3ccccc23)cc(OC)c1OC | 26.5% | 38.3% | 65.7% | 28.1% | – | 37% | 39.6% | 22.5% | 26.8% | –
O=[N+]([O-])/C(=C/c1ccccc1)c1ccccc1 | 99.4% | 97.5% | 106% | – | 99.9% | 101% | 97.9% | 112% | – | 102%
CCCCCCCCC(=O)OCCCC(CCC(CCC1CCCO1)OC(=O)CCCCCCCC)OC(=O)CCCCCCCC (centres undefined) | 104% | 104% | 102% | 95.6% | 99% | 104% | 97% | 111% | 70.8% | –
CCCc1cc(=O)oc2c3c(c4c(c12)OC(C)(C)CC4)OC(C)[C@H](C)[C@@H]3O (some centres undefined) | 81.4% | 81.1% | 106% | – | -1.36% (active) | 72% | 86.4% | 96.1% | 57.7% | 85.7%
CSc1nc(C)c(C(=O)CCN2CCN(c3ccccn3)CC2)s1 | 106% | 107% | 107% | – | – | 102% | 101% | – | -64.2% (active) | 106%
N#CC(=C1SCS1)[N+](=O)[O-] | 43.9% | 75.3% | – | 41.7% | 63% | 20.9% | 21.8% | -21.5% (active) | -40.3% (active) | -6.65% (active)
COC1=CC(=O)c2c(O)c3c(c(O)c2C1=O)CC(C)(O)OC3 (centres undefined) | -27% (active) | 90.1% | 5.37% (active) | 9.06% (active) | -16.4% (active) | 2.13% (active) | 34% | -61.7% (active) | 14.7% | –
O=C(c1ccccc1)C(O)C(Br)(CBr)c1ccccc1 (centres undefined) | 74.9% | 90.2% | 101% | 107% | 47.2% | 88.5% | 105% | 120% | – | –
Clc1ccc(-n2ncc3c(NCCCN4CCOCC4)ncnc32)cc1 | 87.6% | 91.8% | 89.8% | 87.7% | 71.3% | – | 107% | 87.4% | 94.7% | –
CC(=O)c1ccc2c(c1)CCc1ccccc1-2 | 107% | 94.7% | 116% | 88.5% | 95.3% | 91% | 83.7% | 110% | 110% | –
O=C(c1ccccc1)C(Br)C(Br)c1ccccc1 (centres undefined) | 104% | 109% | 121% | 103% | 46% | 99.2% | – | 6.72% (active) | – | –
CC1(O)CCCCCC1 | 98.4% | 99.1% | 93.1% | 87.7% | – | 103% | 95.7% | 107% | 112% | –
CCCCCCCCCCCCN1C(C)=CS/C1=C\C=C\c1scc(C)[n+]1CCCCCCCCCCCC | 10.8% | 40.6% | 96.8% | 35.5% | 36.8% | 16.6% | 37.3% | 8.86% (active) | 3.47% (active) | –
O=C(Cc1nc2cc(Cl)c(Cl)cc2nc1CC(=O)c1cccnc1)c1cccnc1 | 88.1% | 77.2% | 78.4% | 86.3% | 78% | 93.5% | 58.7% | 89.8% | 58.8% | –
O=[N+]([O-])c1ccc2c(c1)Cc1ccccc1-2 | 99.9% | 108% | 106% | 94.8% | – | 94.8% | 91% | 116% | – | –
COc1ccc2nc3cc(Cl)ccc3c(NCCCCCN3CCCCC3)c2c1 | -49.1% (active) | -39.8% (active) | – | -31.6% (active) | -56.4% (active) | -33.1% (active) | -73.4% (active) | -89.4% (active) | -71.6% (active) | -62.9% (active)
